# Results from PubChem BioAssay AID1117359 (Southern Research Institute, 2015).
# Out of some 1,500 compounds screened, about 460 (31%) were called active.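 The calls were made as follows: active = viability at or below 80% at any tested concentration, marking the compound as toxic; inactive = the rest.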 Not all results are given here. Measured potencies and affinities stand elsewhere.
# Experiment: viability loss in THP-1 monocytes – THP-1 cells, cytotoxicity control for Vif-APOBEC3G degradation inhibitor project, dose response (AID 1117359)
# Conditions: THP-1 viability, CellTiter-Glo luminescence, 72 h; series mostly up to 40 µM; viability: at the top concentration
SMILES,viability,outcome
O=C1N=C(N2CCN(c3ccccc3)CC2)S/C1=C\c1ccco1,86.3% (inactive),
CCCCn1c(N)c(N(CCOC)C(=O)c2cc(-c3ccco3)nc3ccccc23)c(=O)[nH]c1=O,101% (inactive),
CCOc1ccc(/C=C2\SC(=S)N(CCC(=O)O)C2=O)cc1,100% (inactive),
C=CCOc1ccc(/C=C2\SC(=S)N(CCC(=O)O)C2=O)cc1,108% (inactive),
CN(CCC#N)C(=O)COC(=O)c1c2c(nc3ccccc13)/C(=C\c1ccco1)CC2,83% (inactive),
COc1ccccc1C(C#N)N1N=C(C)CC1(C)C (centres undefined),107% (inactive),
CCCN(CC(=O)Nc1ccccc1C)C(=O)COC(=O)c1cnc(C)cn1,105% (inactive),
O=C(COc1ccccc1C(=O)O)Nc1ccc(SC(F)F)cc1,102% (inactive),
COc1ccccc1NC(=O)COC(=O)c1cc2c(s1)CCC2,81% (inactive),
CN(C)CCCN(CCCN(C)C)C(=S)Nc1ccc(S(=O)(=O)N2CCOCC2)cc1,96.8% (inactive),
CNc1ccc(Br)cc(C(=O)/C=C/c2ccc(OC)cc2)c1=O,89% (inactive),
CCNc1ccc(Br)cc(C(=O)/C=C/c2ccc(Cl)cc2)c1=O,83.2% (inactive),
COc1ccc(Br)c(C(=O)NC(C)(C)CO)c1,97.4% (inactive),
O=C(CCc1ccccc1)NNC(=S)NCCc1ccccc1,82% (inactive),
O=C1CCCCC1Oc1ccc2ccc(=O)oc2c1 (centres undefined),119% (inactive),
Cc1ccc(OCCC(=O)OCC(=O)c2ccc3c(c2)NC(=O)CO3)cc1,121% (inactive),
Oc1ccc(/C=N/N2CCCCC2)c(O)c1O,111% (inactive),
Oc1ccc(/C=N/N2CCOCC2)c(O)c1O,90.6% (inactive),
CN=c1scc(C)n1/N=C/c1ccc(O)c(O)c1O,,inactive
CCOC(=O)C1CCCN(C(=O)c2cc(-c3ccco3)nc3ccccc23)C1 (centres undefined),91.6% (inactive),
Cc1nn(Cc2ccccc2)c(C)c1/C=N/NC(=O)c1ccccc1O,96.5% (inactive),
C=C(C)C(=O)Nc1cccc(C2=NOC3(C2)C[C@@H](C(N)=O)N(C(=O)/C=C/CC)C3)c1 (some centres undefined),101% (inactive),

SMILES,viability,outcome
O=C1N=C(N2CCOCC2)SC1=Cc1ccco1,88.8% (inactive),
O=C(/C=C/c1ccco1)c1cccnc1,101% (inactive),
COc1cc(-n2cnnn2)ccc1S(=O)(=O)N1CCOCC1,106% (inactive),
O=[N+]([O-])c1ccc(Cl)c(S(=O)(=O)Nc2cccc(S(=O)(=O)NC3=NCCC3)c2)c1,116% (inactive),
CN1CCN(/C=C(\C#N)S(=O)(=O)c2ccc(Cl)cc2)CC1,95.5% (inactive),
CC(C)(C)NC(=O)/C(=C/c1ccco1)c1ccccc1,106% (inactive),
COc1ccc(CN2CCSCC2)cc1C,90.2% (inactive),
COc1ccc(C(=O)CSc2nnc3n2CCCN3C(=O)Nc2ccccc2)cc1,91% (inactive),
CCC1=NN2C(=N)/C(=C\c3cccn3-c3cccc(Cl)c3)C(=O)N=C2S1,92.3% (inactive),
O=C(Nn1cnnc1)c1cc(-c2cccc(Br)c2)nc2ccccc12,101% (inactive),
CC(C)Cn1c(SCC(=O)Nc2cccnc2Cl)nnc1-c1ccco1,99.8% (inactive),
CC(CNc1ccccc1O)C(=O)O (centres undefined),90.3% (inactive),
C=CCc1cc(Cl)ccc1OC(=O)Nc1cccc(Cl)c1,86.7% (inactive),
[O-]/[N+](=C\C=C\c1ccccc1)c1ccccc1,95.6% (inactive),
O=C(COC(=O)C12CC3CC(CC(Br)(C3)C1)C2)Nc1ccc2[nH]c(=O)[nH]c2c1,87.7% (inactive),
Cc1cccc(NC(=O)CSc2nnc(CCC(=O)Nc3ccc(C)c(Cl)c3)n2C)c1,99.7% (inactive),
N=C1C=CC=C2C1=NC1(CCCCC1)N2O,91.8% (inactive),
CC(=O)c1ccc(N2C(=NC(=O)C3CCCO3)SC3CS(=O)(=O)CC32)cc1 (centres undefined),102% (inactive),
C[C@@H]1NC(=O)[C@H](CCC(N)=O)NC(=O)c2cc([N+](=O)[O-])cc(I)c2NCCC[C@@H](C(N)=O)NC1=O,97% (inactive),
Cn1cc(CN2CCN(CCO)CC2)c(-c2ccc(Oc3ccccc3)cc2)n1,89.5% (inactive),
O=C(CSc1nnc(Cc2ccc(Cl)cc2)o1)Nc1ccccc1,101% (inactive),
COc1ccccc1N1C(=O)CC(Nc2ccc(N3CCOCC3)cc2)C1=O (centres undefined),113% (inactive),

SMILES,viability,outcome
COc1cccc(CNCC(=O)Nc2ccc(N3CCOCC3)cc2)c1,105% (inactive),
O=C(CC1C(=O)NCCN1Cc1ccc(F)cc1)NCCN1CCCc2ccccc21 (centres undefined),93.5% (inactive),
CCc1cccc(NC(=O)CCS(=O)(=O)c2ccc(Br)cc2)c1,87.2% (inactive),
O=C(CSc1nccc(=O)[nH]1)Nc1ccc2c(c1)OCCO2,103% (inactive),
COc1ccc(NC(=O)C2CCCNC2)cc1OCC(C)C (centres undefined),96% (inactive),
Cc1cc(/C=C2\SC(=S)NC2=O)c(C)n1-c1ccccc1,106% (inactive),
Cc1c(C)n(C(=O)CSc2nc3ccccc3[nH]2)c2ccccc12,102% (inactive),
COc1ccc(C(=O)NC2CC3CCCC(C2)N3CC(C)C)cc1 (centres undefined),108% (inactive),
Cc1ccc(NC(=O)CSc2nnc([C@H](C)NC(=O)OC(C)(C)C)o2)c(C)c1,86.8% (inactive),
CCOc1cc(C(C(=O)NCC2CCCO2)N(C(=O)Cn2nnc3ccccc32)c2cccc(OC)c2)ccc1O (centres undefined),98.6% (inactive),
COc1cc(/C=C2/C(=O)N(c3ccc(Br)cc3)N=C2C)cc(OC)c1OC,92.3% (inactive),
O=C1NCC(O)=C1C=NC12CC3CC(CC(C3)C1)C2,97.2% (inactive),
CCN(CC)C(=O)CN1C(=O)C2(NC(=O)c3ccccc3N2)c2ccccc21 (centres undefined),93.6% (inactive),
CCc1cc2c(=O)n(-c3ccc(C)cc3)cnc2s1,89.1% (inactive),
CC(=O)NC1=NC(=O)/C(=C/c2cc(C)n(-c3cccc(C(=O)O)c3)c2C)S1,92.4% (inactive),
O=C1NC(c2cccc(Br)c2)=N/C1=C\c1ccco1,88.8% (inactive),
Nc1ccccc1NC1=CC(=O)CC(c2ccco2)C1 (centres undefined),102% (inactive),
O=C1CC(c2ccco2)CC(O)=C1C=Nc1cc(Cl)ccc1Cl (centres undefined),86.1% (inactive),
O=C1CCC/C(=N\NC(=O)c2ccc(COc3cccc4cccnc34)cc2)C1,89.2% (inactive),
O=C(NN(C(=O)c1ccccc1)c1ccccc1)c1ccccc1,105% (inactive),
Oc1ccc(/C=N/N2CCCCC2)c(O)c1,89.5% (inactive),
S=c1[nH]nc(C2CC2)n1Cc1ccco1,110% (inactive),

SMILES,viability,outcome
CCC(C)[C@H](NC(=O)Nc1ccccc1F)C(=O)OC (some centres undefined),87% (inactive),
Cc1nc2ccccc2n2c(O)c(CC(=O)O)cc12,102% (inactive),
O=S(=O)(O)c1cc(Cl)cc(N=Nc2ccc(O)cc2O)c1O,112% (inactive),
Cc1nc2ccc(NS(=O)(=O)c3ccc(F)cc3F)cc2s1,83.6% (inactive),
CC(C)CN(C(=O)CN1CCN(c2ccc(O)cc2)CC1)c1c(N)n(CC(C)C)c(=O)[nH]c1=O,90.8% (inactive),
O=c1oc2c(O)c(O)cc3c(=O)oc4c(O)c(O)cc1c4c23,81.6% (inactive),
CN(Cc1ccccc1)C(=O)C1CCCN1S(=O)(=O)c1ccc2c(c1)n(C)c(=O)c(=O)n2C (centres undefined),104% (inactive),
CC1(C)Cc2nc3sc(C(=O)O)c(N)c3cc2CS1,85.6% (inactive),
O=c1cc2oc3cc(O)c(O)cc3c(-c3ccccc3O)c-2cc1O,84.8% (inactive),
COCCn1c(SCC(=O)Nc2cc(C)on2)nc2cc(Cl)ccc2c1=O,95.7% (inactive),
CCCCS(=O)(=O)N1CCCC(C(=O)N2CCOCC2)C1 (centres undefined),91.6% (inactive),
COc1ccc(NS(=O)(=O)c2cccc(C(=O)NNC(=O)c3cccn3C)c2)cc1,96.1% (inactive),
COc1ccc(S(=O)(=O)NNC(=O)c2sccc2-n2cccc2)cc1,93.2% (inactive),
Cc1ccc(C(=O)O)cc1-c1ccc(/C=C2/NC(=O)N(c3ccccc3)C2=O)o1,104% (inactive),
COC(=O)C1C(O)=C(C=Nc2ccc(N)cc2)C(=O)CC1(C)C (centres undefined),86.8% (inactive),
COc1ccc(/C(O)=C2/C(=O)C(=O)N(c3ccccn3)C2c2ccc(F)cc2)cc1 (centres undefined),88.5% (inactive),
COC(=O)C1=C(O)/C(=C/c2cccc(OC)c2O)N=C1C,119% (inactive),
Cc1cc(O)c(C(C)C)cc1N=Cc1ccc([N+](=O)[O-])cc1,86% (inactive),
O=[N+]([O-])/C(C(Cl)=C(Cl)Cl)=C(/NC1CC1)Sc1ccccc1,80.3% (inactive),
CN1OC[C@@H]2CN(C(=O)C(C)(C)C)[C@H](c3cccc(Oc4ccccc4)c3)C[C@@H]21,81.6% (inactive),
COc1ccc(C2CC(=O)Oc3cc(OC)ccc32)cc1 (centres undefined),97% (inactive),
Cc1ccc(C(=O)C2=C(O)C(=O)N(c3ncccn3)C2c2ccc(F)cc2)o1 (centres undefined),98.4% (inactive),

SMILES,viability,outcome
O=C(O)/C=C/c1ccc(S(=O)(=O)N2CCN(CCN3C(=O)C4C5C=CC(C5)C4C3=O)CC2)cc1 (centres undefined),105% (inactive),
O=S(=O)(O)c1cccc2c(N=Nc3ccc(O)c4ncccc34)cccc12,112% (inactive),
O=[N+]([O-])c1cc2ccccc2c(O)c1O,105% (inactive),
CN(CC(=O)Nc1ccccc1Cl)C(=O)Cn1cc(C(F)(F)F)cc(Cl)c1=O,98.7% (inactive),
Cc1[nH]c(=O)nc(NN=Cc2ccc(Cl)cc2)c1C(=O)Nc1ccc(Cl)cc1,94.2% (inactive),
CC(=C/C(=O)O)/C=C/c1ccc(Cl)o1,104% (inactive),
COc1ccccc1C(=O)Nc1ccc(-c2nnc(SCC(=O)O)n2C)cc1,96.2% (inactive),
O=C(CSc1nnc(-c2ccco2)c(-c2ccco2)n1)Nc1ccccc1,80.2% (inactive),
O=[N+]([O-])c1ccc(-c2c[nH]c(=S)[nH]2)cc1,103% (inactive),
CCOc1ccc(/C=C2\NC(=S)NC2=O)cc1,96.2% (inactive),
COc1ccc(-c2cc(-c3ccco3)[nH]c(=O)c2C#N)cc1,101% (inactive),
CC1CCC/C(=C\Nc2ccc(C(=O)O)c(O)c2)C1=O (centres undefined),107% (inactive),
CCNC(=O)COC(=O)c1cc(-c2ccco2)nc2ccccc12,96.2% (inactive),
CN(C)[C@@H]1C(=O)C(C(=O)NCN2CCCC2)=C(O)[C@@]2(O)C(=O)C3=C(O)c4c(O)cccc4[C@@](C)(O)C3CC12 (some centres undefined),88.8% (inactive),
Cc1cc(/C=C2\SC(=S)NC2=O)c(C)n1C,83.5% (inactive),
COC(=O)Cc1ccc(NC(=S)NNC(=O)C2CC2)cc1,94.8% (inactive),
O=c1[nH][nH]c(=O)c2nc(Nc3ccccc3)ncc12,93.8% (inactive),
CCN(CC)c1ccc(C=Nc2ccc(N(C)C)cc2)c(O)c1,92.7% (inactive),
Cc1ccccc1NC(=O)Cc1nc(COC(=O)Cc2ccccc2F)cs1,110% (inactive),
CN(C)c1ccc(/C=C/C#N)cc1,84.6% (inactive),
CCCc1cc(=O)[nH]c(SCC(=O)c2c(C)[nH]c3ccccc23)n1,116% (inactive),
